From PubChem BioAssay (EPA / NIEHS)
Inconclusive results are not listed. Activity calls are given as the source filed them. The calls were made as follows, unless noted: active = hit-call score of the fitted dose curve at least 0.9, where 1 is the maximum; inactive = score below 0.9.

Columns and labels:
[1] = molecular target: Oxysterols receptor LXR-alpha (Homo sapiens) (UniProt Q13133); experiment: ATG_LXRa_TRANS: Attagene TRANS-FACTORIAL HepG2 Assay for human Liver X Receptor alpha (LXRa) (AID 2282980; active = hit-call score of the fitted dose curve at least 0.9, where 1 is the maximum); details: HepG2 Attagene TRANS reporter, LXRa transactivation
Oxysterols receptor LXR-alpha (Homo sapiens), sequence (Q13133 whole entry, looked up, the tested form may be a part): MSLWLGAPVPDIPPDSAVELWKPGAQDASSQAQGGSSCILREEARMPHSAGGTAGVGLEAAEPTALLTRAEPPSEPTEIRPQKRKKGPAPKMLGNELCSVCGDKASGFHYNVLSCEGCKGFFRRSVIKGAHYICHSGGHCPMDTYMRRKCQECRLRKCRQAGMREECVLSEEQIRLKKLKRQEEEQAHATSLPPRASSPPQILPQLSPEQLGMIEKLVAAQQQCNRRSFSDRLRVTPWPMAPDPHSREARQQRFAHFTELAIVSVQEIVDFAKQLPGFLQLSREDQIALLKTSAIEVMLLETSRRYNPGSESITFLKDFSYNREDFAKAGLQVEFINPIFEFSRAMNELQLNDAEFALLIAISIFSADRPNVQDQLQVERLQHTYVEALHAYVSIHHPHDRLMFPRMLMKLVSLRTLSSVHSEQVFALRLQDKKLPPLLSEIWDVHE
How it was run: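 In this multiplexed TRANS system, compounds act on HepG2 cells carrying GAL4-UAS reporter units and a receptor-GAL4 fusion for 24 h. Induced reporter RNA is amplified, fluorescently labelled and sized by capillary electrophoresis, with DMSO as baseline.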

[2] = molecular target: Oxysterols receptor LXR-beta (Homo sapiens) (UniProt P55055); experiment: ATG_LXRb_TRANS: Attagene TRANS-FACTORIAL HepG2 Assay for human Liver X Receptor beta (LXRb) (AID 2282981; active = hit-call score of the fitted dose curve at least 0.9, where 1 is the maximum); details: HepG2 Attagene TRANS GAL4-LXRb reporter, mRNA
Oxysterols receptor LXR-beta (Homo sapiens), sequence (P55055 whole entry, looked up, the tested form may be a part): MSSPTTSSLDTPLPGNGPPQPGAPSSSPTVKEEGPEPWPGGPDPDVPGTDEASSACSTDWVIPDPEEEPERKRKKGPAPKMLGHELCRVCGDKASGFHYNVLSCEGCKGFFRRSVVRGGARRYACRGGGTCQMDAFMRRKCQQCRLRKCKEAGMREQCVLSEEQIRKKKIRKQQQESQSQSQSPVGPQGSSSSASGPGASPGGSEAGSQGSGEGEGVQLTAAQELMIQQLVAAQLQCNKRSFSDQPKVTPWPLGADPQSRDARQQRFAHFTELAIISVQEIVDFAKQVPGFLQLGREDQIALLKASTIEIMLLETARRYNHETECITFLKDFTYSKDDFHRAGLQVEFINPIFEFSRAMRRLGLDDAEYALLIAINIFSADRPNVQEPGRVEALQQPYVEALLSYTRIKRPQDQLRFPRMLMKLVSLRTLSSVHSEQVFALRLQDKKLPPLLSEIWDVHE
How it was run: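 Multiplexed reporter assay, HepG2, 24 h dosing. Fluorescence of labelled RT-PCR products after capillary electrophoresis gives transcript level; positive fitting direction relative to DMSO.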

[3] = molecular target: Hepatocyte nuclear factor 4-alpha (Homo sapiens) (UniProt P41235); experiment: ATG_HNF4a_TRANS: Attagene TRANS-FACTORIAL HepG2 Assay for human Hepatocyte Nuclear Factor 4 alpha (HNF4a) (AID 2282982; active = hit-call score of the fitted dose curve at least 0.9, where 1 is the maximum); details: HepG2 HNF4a transactivation reporter, mRNA readout
Hepatocyte nuclear factor 4-alpha (Homo sapiens), sequence (P41235 whole entry, looked up, the tested form may be a part): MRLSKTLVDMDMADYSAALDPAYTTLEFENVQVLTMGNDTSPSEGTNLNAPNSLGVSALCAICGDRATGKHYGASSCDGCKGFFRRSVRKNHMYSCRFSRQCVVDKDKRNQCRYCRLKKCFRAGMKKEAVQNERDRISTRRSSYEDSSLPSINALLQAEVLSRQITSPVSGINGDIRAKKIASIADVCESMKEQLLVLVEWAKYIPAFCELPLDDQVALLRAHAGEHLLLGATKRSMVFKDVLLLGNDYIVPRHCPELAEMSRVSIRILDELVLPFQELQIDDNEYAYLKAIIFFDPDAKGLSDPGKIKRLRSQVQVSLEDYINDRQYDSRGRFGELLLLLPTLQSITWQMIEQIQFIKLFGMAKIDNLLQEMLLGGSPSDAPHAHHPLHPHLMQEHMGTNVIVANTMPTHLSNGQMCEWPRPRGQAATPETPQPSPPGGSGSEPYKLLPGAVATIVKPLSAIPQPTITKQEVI
How it was run: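 Endpoint reflects transcriptional activation of a GAL4-UAS reporter by an HNF4a-GAL4 chimera in transfected HepG2 cells, 24 h post-dosing. Fluorescence from RT-PCR products separated by capillary electrophoresis; DMSO baseline.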

[4] = ATG_M_06_TRANS: Attagene TRANS-FACTORIAL HepG2 Assay for M06 Transcription Factor (Internal Marker) (AID 2282983; active = hit-call score of the fitted dose curve at least 0.9, where 1 is the maximum); details: HepG2 Attagene TRANS M06 internal marker reporter
How it was run: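 Multi-reporter-transfected HepG2, 24 h treatment; reporter transcripts quantified via RT-PCR, primer-extension labelling and CE. DMSO-normalized gain-of-signal fit.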

[5] = ATG_M_32_TRANS: Attagene TRANS-FACTORIAL HepG2 Assay for M32 Transcription Factor (Internal Marker) (AID 2282984; active = hit-call score of the fitted dose curve at least 0.9, where 1 is the maximum;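 also: transcript level of a background control reporter unit measured by RT-PCR and capillary electrophoresis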); details: HepG2 Attagene TRANS M32 internal marker reporter
How it was run: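 Internal-marker readout from a multiplexed transcription reporter panel. HepG2 cells were transfected with GAL4-UAS reporter units, treated 24 hours, and reporter transcript levels determined by fluorescence after RT-PCR and capillary separation.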

[6] = molecular target: Nuclear receptor subfamily 4 group A member 2 (Homo sapiens) (UniProt P43354); experiment: ATG_NURR1_TRANS: Attagene TRANS-FACTORIAL HepG2 Assay for human Nuclear Receptor Related Protein 1 (NURR1) (AID 2282985; active = hit-call score of the fitted dose curve at least 0.9, where 1 is the maximum); details: HepG2 Attagene TRANS reporter, mRNA readout
Nuclear receptor subfamily 4 group A member 2 (Homo sapiens), sequence (P43354 whole entry, looked up): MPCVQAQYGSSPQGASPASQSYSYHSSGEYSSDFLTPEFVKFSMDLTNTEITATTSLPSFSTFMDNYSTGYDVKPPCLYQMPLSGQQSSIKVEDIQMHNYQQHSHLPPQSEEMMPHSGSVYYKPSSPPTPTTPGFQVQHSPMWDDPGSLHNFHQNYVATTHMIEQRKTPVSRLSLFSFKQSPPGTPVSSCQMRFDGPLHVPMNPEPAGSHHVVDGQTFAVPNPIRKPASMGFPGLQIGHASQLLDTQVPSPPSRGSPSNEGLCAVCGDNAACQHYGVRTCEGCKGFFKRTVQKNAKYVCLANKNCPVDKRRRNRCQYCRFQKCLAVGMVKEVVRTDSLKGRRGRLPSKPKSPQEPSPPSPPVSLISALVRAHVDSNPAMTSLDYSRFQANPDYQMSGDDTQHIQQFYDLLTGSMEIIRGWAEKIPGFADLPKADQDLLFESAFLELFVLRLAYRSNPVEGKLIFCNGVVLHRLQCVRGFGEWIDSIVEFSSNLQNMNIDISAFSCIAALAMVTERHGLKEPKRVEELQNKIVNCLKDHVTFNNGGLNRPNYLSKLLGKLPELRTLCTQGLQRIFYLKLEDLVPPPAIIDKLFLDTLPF
How it was run: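 Endpoint: reporter mRNA increase relative to DMSO. HepG2 cells transfected with reporter units, treated 24 h; RNA processed by RT-PCR, labelling, HpaI digestion and capillary electrophoresis.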

[7] = molecular target: Transcriptional activator Myb (Homo sapiens) (UniProt P10242); experiment: ATG_Myb_CIS: Attagene CIS-FACTORIAL HepG2 Assay for human Myeloblastosis (Myb) Proto-Oncogene Transcription Factor (AID 2282986); details: HepG2 Attagene CIS-FACTORIAL Myb reporter transcription; actives raise or lower the signal
How it was run: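 Fluorescence signals from capillary electrophoresis of RT-PCR-amplified reporter cDNA give the read-out. Cells: HepG2 transfected with multiple cis-regulated reporter units. Exposure lasts 24 hours; DMSO defines baseline for gain or loss of signal.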

[8] = molecular target: Nuclear respiratory factor 1 (Homo sapiens) (UniProt Q16656); experiment: ATG_NRF1_CIS: Attagene CIS-FACTORIAL HepG2 Assay for human Nuclear Respiratory Factor 1 (NRF1) Orphan Gene (AID 2282987); details: HepG2 NRF1 cis-element reporter, Attagene multiplex; actives raise or lower the signal
Nuclear respiratory factor 1 (Homo sapiens), sequence (Q16656 whole entry, looked up): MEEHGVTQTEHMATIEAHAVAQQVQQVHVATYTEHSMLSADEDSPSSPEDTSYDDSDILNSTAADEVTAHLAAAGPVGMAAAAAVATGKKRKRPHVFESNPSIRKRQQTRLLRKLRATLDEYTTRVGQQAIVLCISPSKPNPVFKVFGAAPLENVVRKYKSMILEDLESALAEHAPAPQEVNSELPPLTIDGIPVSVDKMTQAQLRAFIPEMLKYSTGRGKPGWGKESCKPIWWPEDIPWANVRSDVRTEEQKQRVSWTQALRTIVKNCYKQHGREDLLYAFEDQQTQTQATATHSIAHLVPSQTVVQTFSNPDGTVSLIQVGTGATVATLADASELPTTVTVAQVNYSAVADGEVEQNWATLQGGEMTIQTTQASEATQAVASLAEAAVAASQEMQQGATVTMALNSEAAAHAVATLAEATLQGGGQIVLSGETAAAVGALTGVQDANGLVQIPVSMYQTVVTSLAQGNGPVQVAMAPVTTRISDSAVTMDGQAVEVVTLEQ
How it was run: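 Transcriptional reporter readout, one component of a 52-endpoint multiplexed HepG2 panel. Exposure 24 h; mRNA detected via RT-PCR and fluorescent capillary electrophoresis; fitting in both directions against DMSO.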

[9] = ATG_NFI_CIS: Attagene CIS-FACTORIAL HepG2 Assay for human Nuclear Factor I (NFI) (AID 2282989); details: HepG2 cis-regulatory reporter, NFI response element transcription; actives raise or lower the signal
How it was run: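 Multiplexed cis-reporter system in human HepG2 cells reports native TF activity as reporter mRNA induction 24 h post-dose. Fragments labelled with 6-FAM, HpaI-digested and resolved by capillary electrophoresis; activity fitted both directions versus DMSO.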

[10] = molecular target: Myc proto-oncogene protein (Homo sapiens) (UniProt P01106); experiment: ATG_Myc_CIS: Attagene CIS-FACTORIAL HepG2 Assay for human Myelocytomatosis (Myc) Proto-Oncogene Transcription Factor (AID 2282990); details: HepG2, Attagene cis-reporter transcription factor activity; actives raise or lower the signal
Myc proto-oncogene protein (Homo sapiens), sequence (P01106 whole entry, looked up): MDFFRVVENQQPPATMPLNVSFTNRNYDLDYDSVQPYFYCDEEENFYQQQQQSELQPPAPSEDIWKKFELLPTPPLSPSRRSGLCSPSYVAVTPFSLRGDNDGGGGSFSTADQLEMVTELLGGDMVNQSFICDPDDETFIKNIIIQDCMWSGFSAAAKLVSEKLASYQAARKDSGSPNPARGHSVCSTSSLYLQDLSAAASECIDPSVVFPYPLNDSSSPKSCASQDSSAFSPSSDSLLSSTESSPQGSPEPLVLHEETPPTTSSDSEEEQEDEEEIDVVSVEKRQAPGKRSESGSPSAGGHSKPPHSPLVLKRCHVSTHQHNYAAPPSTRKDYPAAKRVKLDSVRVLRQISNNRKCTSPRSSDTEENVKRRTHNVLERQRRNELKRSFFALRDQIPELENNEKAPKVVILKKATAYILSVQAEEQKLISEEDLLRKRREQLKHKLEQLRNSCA
How it was run: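 Transiently transfected HepG2 cells bearing cis-promoter reporter units for endogenous transcription factors; 24 h exposure. Reporter mRNA measured by RT-PCR, 6-FAM primer extension, HpaI cut and capillary electrophoresis; bidirectional fit relative to DMSO.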

[11] = ATG_NRF2_ARE_CIS: Attagene CIS-FACTORIAL HepG2 Assay for human Nuclear Factor Erythroid 2 Related Factor 2 (NFR2) response to Antioxidant Response Elements (ARE) (AID 2282992); details: HepG2 Attagene ARE/NRF2 reporter, transcription factor activity; actives raise or lower the signal;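 as to AC50: reporter mRNA level measured by RT-PCR and capillary electrophoresis fluorescence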
How it was run: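 Readout: reporter mRNA quantified by RT-PCR plus FAM-labelled primer extension, HpaI digestion and capillary electrophoresis, 24 h after dosing transfected HepG2 cells. Gain or loss of signal is fitted bidirectionally against DMSO baseline.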

[12] = molecular target: Bile acid receptor (Homo sapiens) (UniProt Q96RI1); experiment: ATG_FXR_TRANS: Attagene TRANS-FACTORIAL HepG2 Assay for Farnesoid X Receptor (FXR) (AID 2282979; active = hit-call score of the fitted dose curve at least 0.9, where 1 is the maximum;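 also: hits raise reporter mRNA above DMSO so AC50 marks FXR activation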); details: HepG2 Attagene TRANS FXR-GAL4 reporter transcription
Bile acid receptor (Homo sapiens), sequence (Q96RI1 whole entry, looked up, the tested form may be a part): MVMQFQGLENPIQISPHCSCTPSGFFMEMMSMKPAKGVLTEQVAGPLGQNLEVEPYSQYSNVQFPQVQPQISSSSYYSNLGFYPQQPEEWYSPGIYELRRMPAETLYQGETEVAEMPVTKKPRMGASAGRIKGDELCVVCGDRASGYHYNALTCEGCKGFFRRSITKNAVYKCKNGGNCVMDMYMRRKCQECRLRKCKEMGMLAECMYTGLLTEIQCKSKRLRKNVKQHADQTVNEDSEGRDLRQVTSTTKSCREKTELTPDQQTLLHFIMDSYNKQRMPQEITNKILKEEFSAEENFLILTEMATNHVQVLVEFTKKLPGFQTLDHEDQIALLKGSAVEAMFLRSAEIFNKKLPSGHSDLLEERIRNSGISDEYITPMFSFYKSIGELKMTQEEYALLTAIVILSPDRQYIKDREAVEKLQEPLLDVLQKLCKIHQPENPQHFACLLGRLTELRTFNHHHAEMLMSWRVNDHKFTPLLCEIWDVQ
How it was run: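 After 24 h chemical treatment of transfected HepG2 cells, GAL4-UAS reporter transcripts driven by an exogenous FXR-GAL4 fusion were measured by RT-PCR and capillary electrophoresis. Increases over DMSO were fitted.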

[13] = ATG_NF_kB_CIS: Attagene CIS-FACTORIAL HepG2 Assay for human Nuclear Factor Kappa B (NF-kB) (AID 2282991); details: HepG2 Attagene cis-factorial NF-kB reporter mRNA; actives raise or lower the signal
How it was run: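 HepG2, transient multi-reporter transfection, cis promoter elements (endogenous TFs). 24 h exposure. Total RNA → RT → PCR → 6-FAM label → HpaI → CE. Gain/loss vs DMSO.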

[14] = ATG_Oct_MLP_CIS: Attagene CIS-FACTORIAL HepG2 Assay for human Octamer-Binding Transcription Factor (Oct) (AID 2282993); details: HepG2 Attagene cis-factorial Oct reporter, mRNA; actives raise or lower the signal
How it was run: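 After 24 h compound exposure, transfected HepG2 cells were lysed for total RNA; reporter-specific cDNA was PCR-amplified, fluorescently labelled and sized by capillary electrophoresis. Bidirectional curve fitting used DMSO as baseline.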

[15] = molecular target: Glucocorticoid receptor (Homo sapiens) (UniProt P04150); experiment: ATG_GR_TRANS: Attagene TRANS-FACTORIAL HepG2 Assay for human Glucocorticoid Receptor (GR) (AID 2282978; active = hit-call score of the fitted dose curve at least 0.9, where 1 is the maximum;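 also: activators score as hits since higher reporter transcript over DMSO is fitted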); details: HepG2 Attagene TRANS GR reporter, mRNA transcription
Glucocorticoid receptor (Homo sapiens), sequence (P04150 whole entry, looked up, the tested form may be a part): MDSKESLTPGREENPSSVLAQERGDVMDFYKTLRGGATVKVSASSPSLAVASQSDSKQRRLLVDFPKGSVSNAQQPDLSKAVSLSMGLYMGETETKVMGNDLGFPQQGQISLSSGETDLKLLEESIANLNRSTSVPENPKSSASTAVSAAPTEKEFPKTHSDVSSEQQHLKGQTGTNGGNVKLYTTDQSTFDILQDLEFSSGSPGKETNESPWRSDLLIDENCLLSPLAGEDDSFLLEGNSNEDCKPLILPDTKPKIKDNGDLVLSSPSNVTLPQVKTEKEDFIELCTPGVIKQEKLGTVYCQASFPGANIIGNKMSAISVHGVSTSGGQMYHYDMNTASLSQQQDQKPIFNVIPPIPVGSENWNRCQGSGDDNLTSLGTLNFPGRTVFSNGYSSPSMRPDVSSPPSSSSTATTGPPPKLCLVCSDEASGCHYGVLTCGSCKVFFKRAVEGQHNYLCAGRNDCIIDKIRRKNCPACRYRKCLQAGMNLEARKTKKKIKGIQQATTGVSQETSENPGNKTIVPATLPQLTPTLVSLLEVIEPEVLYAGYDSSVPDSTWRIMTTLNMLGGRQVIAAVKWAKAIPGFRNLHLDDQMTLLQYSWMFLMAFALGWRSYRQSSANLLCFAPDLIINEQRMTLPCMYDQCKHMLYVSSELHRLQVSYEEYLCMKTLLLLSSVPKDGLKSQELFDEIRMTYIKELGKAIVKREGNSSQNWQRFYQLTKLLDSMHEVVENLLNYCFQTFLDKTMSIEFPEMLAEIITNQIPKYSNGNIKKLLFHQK
How it was run: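 Measurement of GAL4-UAS-driven reporter mRNA in human HepG2 liver cells 24 h post-dosing, using RT-PCR with fluorescent labelling and capillary electrophoresis; the transfected constructs report exogenous NR-GAL4 chimera activity, fitted upward against DMSO.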

[16] = molecular target: Cellular tumor antigen p53 (Homo sapiens) (UniProt P04637); experiment: ATG_p53_CIS: Attagene CIS-FACTORIAL HepG2 Assay for human p53 Transcription Factor (AID 2282994); details: HepG2 p53 cis-element reporter, Attagene mRNA; actives raise or lower the signal
Cellular tumor antigen p53 (Homo sapiens), sequence (P04637 whole entry, looked up): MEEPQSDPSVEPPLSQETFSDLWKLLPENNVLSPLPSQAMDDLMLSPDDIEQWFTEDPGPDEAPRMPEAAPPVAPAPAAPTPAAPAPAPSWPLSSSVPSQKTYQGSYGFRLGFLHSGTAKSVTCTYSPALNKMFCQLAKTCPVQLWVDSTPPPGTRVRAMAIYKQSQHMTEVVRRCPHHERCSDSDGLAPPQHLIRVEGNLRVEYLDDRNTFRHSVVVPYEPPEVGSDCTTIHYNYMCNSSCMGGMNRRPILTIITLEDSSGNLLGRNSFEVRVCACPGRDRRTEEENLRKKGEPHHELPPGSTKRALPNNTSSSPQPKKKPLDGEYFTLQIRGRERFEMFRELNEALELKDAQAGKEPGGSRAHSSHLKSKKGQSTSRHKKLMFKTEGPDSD
How it was run: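 Read-out: reporter mRNA by RT-PCR plus capillary electrophoresis with fluorescence detection. Human HepG2 liver cells carried transfected multi-reporter cis-element constructs, dosed 24 h. Gain or loss of signal fitted bidirectionally against DMSO control.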

[17] = BSK_3C_TissueFactor: BioMAP Diversity Plus: 3C Assay for Tissue Factor Biomarker Activity (AID 2282997); details: BioMAP 3C HUVEC, tissue factor biomarker readout; actives raise or lower the signal
How it was run: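 In this endothelial system, HUVEC are treated for 24 h and Tissue Factor is assessed by ELISA, normalised to DMSO.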

[18] = BSK_3C_VCAM1: BioMAP Diversity Plus: 3C Assay for Vascular cell adhesion molecule 1 (VCAM1) Biomarker Activity (AID 2282999); details: BioMAP 3C HUVEC, VCAM1 ELISA, cytokine-stimulated; actives raise or lower the signal
How it was run: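 HUVEC primary cells, 24 h compound exposure; VCAM-1 by ELISA; gain/loss of signal fitted bidirectionally vs DMSO baseline.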

Measured: AC50

N#CCCNCCC#N
inactive: [1] | [2] | [3] | [4] | [5] | [6] | [7] | [8] | [9] | [10] | [11]

Cc1ccccc1S
inactive: [12] | [3] | [4] | [7] | [8] | [13]
active: [9] 74 µM | [10] 45 µM | [11] 24.5 µM | [14] 98.5 µM

CC1(C)[C@H](C=C(Cl)Cl)[C@H]1C(=O)OCc1cccc(Oc2ccccc2)c1
inactive: [15] | [3] | [4] | [6] | [7] | [8] | [9] | [10] | [11] | [16] | [17] | [18]

CC1=CCC(C(C)(C)O)CC1 (stereo not given)
inactive: [12] | [4] | [6] | [7] | [8] | [9] | [10] | [13] | [11] | [14]

CCCCCCC(O)CCOC(C)=O (stereo not given)
inactive: [12] | [3] | [7] | [8] | [9] | [10] | [13] | [11] | [16]

[Cl][Dy]([Cl])[Cl]
inactive: [12] | [1] | [2] | [3] | [7] | [8] | [9] | [10] | [13] | [11] | [14] | [16]

C=C(C)C(=O)OCCC(C)OC(=O)C(=C)C (stereo not given)
inactive: [15] | [3] | [5] | [7] | [8] | [9] | [10] | [13] | [11] | [14] | [16]

CCCCCCCCSCc1cc(C)c(O)c(CSCCCCCCCC)c1
inactive: [12] | [2] | [3] | [5] | [6] | [7] | [8] | [9] | [10] | [13] | [11] | [16]

C1=COCCC1
inactive: [15] | [4] | [5] | [6] | [7] | [9] | [10] | [13] | [11] | [14] | [16]

CC12CCC(C1)C(C)(C)C2O (stereo not given)
inactive: [12] | [2] | [3] | [4] | [6] | [7] | [8] | [9] | [10] | [13] | [11] | [14] | [16]

CCCCOCCOC(=O)c1ccccc1C(=O)OCCOCCCC
inactive: [12] | [2] | [4] | [5] | [7] | [8] | [9] | [10] | [14] | [16]
active: [6] 45.3 µM | [11] 37.7 µM

CCCCCC1CCC(=O)O1 (stereo not given)
inactive: [15] | [6] | [7] | [8] | [9] | [10] | [13] | [11] | [14] | [16]

CC/C=C\CCOC(C)OCC (stereo not given)
inactive: [15] | [3] | [4] | [5] | [6] | [7] | [8] | [9] | [10] | [11] | [14] | [16]

CCn1cc(C(=O)O)c(=O)c2ccc(C)nc21
inactive: [12] | [4] | [5] | [7] | [8] | [9] | [10] | [13] | [11] | [14] | [17] | [18]

C=CCOCC(O)CO (stereo not given)
active: [7] 152 µM | [10] 137 µM
inactive: [12] | [3] | [8] | [9] | [11] | [14] | [16]

CCCCOCCOCCO
inactive: [15] | [4] | [5] | [6] | [7] | [8] | [9] | [10] | [13] | [11] | [14] | [16] | [17] | [18]

COc1ccc(N)c(C)c1
inactive: [12] | [1] | [2] | [3] | [6] | [7] | [8] | [9] | [10] | [13] | [14]
active: [11] 46.3 µM

CCc1cccc(O)c1
inactive: [12] | [1] | [3] | [4] | [5] | [7] | [8] | [9] | [10] | [11] | [14] | [16]

CC(=O)C1C(=O)C=C(C)OC1=O (stereo not given)
inactive: [12] | [4] | [5] | [6] | [7] | [8] | [9] | [10] | [11] | [14] | [16]

c1ccc2c(c1)-c1ccc3ccc4cccc5cc-2c1c3c45
active: [11] 0.205 µM | [17] 0.0352 µM
inactive: [12] | [1] | [2] | [3] | [4] | [5] | [6] | [7] | [8] | [9] | [10] | [13] | [16] | [18]

CCC(=O)OCC=Cc1ccccc1
inactive: [12] | [2] | [3] | [4] | [5] | [7] | [8] | [9] | [10] | [13] | [16] | [17] | [18]
active: [11] 36.3 µM
